# For some assays here: Measured potencies and affinities stand elsewhere. Active and inactive are the calls of the source.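 Rule for the calls, unless noted: active = dose-response curve with midpoint inside the tested range, moderate steepness, significant amplitude and little compound fluorescence or bead-attachment interference; inactive = the rest.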
# What was measured:
# [1] = biological target: Cell division control protein 42 homolog (Homo sapiens) (UniProt P60953); test: activated mutant Cdc42 GTP-binding inhibitors, dose response, biochemical, multiplex bead flow cytometry, Bodipy-FL-GTP (AID 1333;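 active = fitted half-maximal concentration within the tested dose range, moderate curve steepness, a statistically real signal drop, and little compound fluorescence or tag-binding interference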)
# [2] = biological target: Cell division control protein 42 homolog (Homo sapiens) (UniProt P60953); test: wildtype Cdc42 GTP-binding inhibitors, dose response, biochemical, multiplex bead flow cytometry, Bodipy-FL-GTP (AID 1334;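 active = fitted half-maximal concentration within the tested range, moderate curve steepness, significant signal drop, and little compound fluorescence or bead-linkage interference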); settings: bead-based flow cytometry, Bodipy-FL-GTP binding to GST-Cdc42; at 100 µM (top of the series) unless noted
# [3] = biological target: GTPase HRas (Homo sapiens) (UniProt P01112); test: inhibitors of GTP binding to wildtype Ras, dose response, biochemical, multiplex bead flow cytometry (AID 1335;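 active = fitted half-maximal concentration within 10 nM to 100 µM, steepness 0.5 to 2, significant signal drop, low assay interference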); settings: bead-based flow cytometry, Bodipy-GTP binding to GST-Ras; at 100 µM (top of the series) unless noted
# [4] = system: Ras-related protein Rab-7a (dog), GTP binding; test: Rab7 GTP binding inhibitors, potency, dose response, biochemical, wildtype, multiplex bead flow cytometry (AID 1336; call rule not given here)
# [5] = biological target: GTPase HRas (Homo sapiens) (UniProt P01112); test: activated Ras mutant GTP binding inhibitors, dose response, biochemical, multiplex bead flow cytometry (AID 1341);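 note: GST-tagged constitutively activated Ras mutant immobilized on beads and multiplexed with other GTPases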
# [6] = biological target: Ras-related C3 botulinum toxin substrate 1 (Homo sapiens) (UniProt P63000); test: wildtype Rac1 GTP binding inhibitors, dose response, biochemical, multiplex bead flow cytometry (AID 1340;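 active = dose curve with midpoint inside tested range, moderate steepness, plateau gap beyond fit error, low compound glow and bead-link interference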); settings: GST-Rac1 beads, Bodipy-FL-GTP binding; at 100 µM (top of the series) unless noted
# [7] = RPL19A-GFP modulators, yeast TOR pathway, confirmation, cell-based, S. cerevisiae, flow cytometry, cherry picks, mother/daughter gates (AID 2270;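 active = GFP response below 50% of the DMSO control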); settings: S. cerevisiae RPL19A-GFP strain, 3 h, at 10 µM, stronger effect = lower value, 100 = same GFP as DMSO wells
# [8] = LAP4-GFP expression modulators in yeast, confirmation, cell-based, cherry picks, flow cytometry, mother/daughter gates (AID 2271;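 active = GFP response above 150% of the DMSO control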;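 note: ratio of sample to DMSO plate mean so 100% equals DMSO level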); settings: S. cerevisiae LAP4-GFP strain, 3 h, at 10 µM, stronger effect = higher value, 100 means same as DMSO control
# [9] = modulators of MEP2-GFP levels in yeast, confirmation, S. cerevisiae, flow cytometry GFP, cherry picks (AID 2272;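 active = GFP response above 150% of the DMSO control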;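 note: ratio of well signal to plate DMSO mean so 100% equals DMSO level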); settings: S. cerevisiae MEP2-GFP strain, 3 h, at 10 µM, stronger effect = higher value
# [10] = AGP1-GFP expression modulators, hit retest, confirmation, cell-based, flow cytometry, S. cerevisiae, cherry picks (AID 2273;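 active = GFP response above 150% of the DMSO level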;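 note: median GFP channel fluorescence over the whole cell population gate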); settings: S. cerevisiae AGP1-GFP strain, 3 h, at 10 µM
# [11] = modulators of CIT2-GFP expression in yeast, confirmation, S. cerevisiae, GFP fusion, cherry picks, mother/daughter gates (AID 2274;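 active = GFP response above 150% of the DMSO level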); settings: S. cerevisiae CIT2-GFP strain, flow cytometry, 3 h, at 10 µM, stronger effect = higher value
# [12] = measured here: daughter cell gate
# [13] = measured here: mother cell gate
# [14] = measured here: daughter cell gate response
# [15] = measured here: mother cell gate response
# GTPase HRas (Homo sapiens), sequence (P01112 whole entry, looked up): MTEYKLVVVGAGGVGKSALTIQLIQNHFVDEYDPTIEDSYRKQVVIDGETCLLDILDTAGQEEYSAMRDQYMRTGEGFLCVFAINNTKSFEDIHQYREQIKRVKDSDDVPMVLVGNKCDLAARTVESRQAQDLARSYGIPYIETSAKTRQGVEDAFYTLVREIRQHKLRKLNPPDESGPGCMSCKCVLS
# Cell division control protein 42 homolog (Homo sapiens), sequence (P60953 whole entry, looked up): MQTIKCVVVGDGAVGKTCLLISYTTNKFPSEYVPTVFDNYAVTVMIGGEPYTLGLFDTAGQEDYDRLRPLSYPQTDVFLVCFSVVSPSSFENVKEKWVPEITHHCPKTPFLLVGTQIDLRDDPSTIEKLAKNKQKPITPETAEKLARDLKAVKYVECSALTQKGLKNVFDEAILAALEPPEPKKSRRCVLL
structure (smiles),measurement,setting,value
CCOC(=O)CN(C(=O)CSc1nnc2c(n1)[nH]c1ccc(OC)cc12)c1ccc(F)cc1,outcome,[1],inactive
same,"fluorescence, percent of control (lower = inhibition)",[2],47.9%
same,"GTP binding, percent of control",[3],58.9%
same,outcome,[4],inactive
same,outcome,[5],inactive
CCC(C(=O)NC1CCCC1)N(C(=O)Cn1nnc(-c2ccc(C)o2)n1)c1cnc2ccccc2c1 (stereo not drawn),outcome,[1],inactive
same,"GTP binding, percent of control",[3],60.1%
same,outcome,[4],inactive
same,"GTP binding signal, raw median fluorescence (lower = inhibition) (MCF (arbitrary fluorescence units))",[6],194
same,outcome,[5],inactive
CCN1C(c2ccccc2)=C(c2ccccc2)S/C1=C/C=C1\SC(=S)N(C)C1=O,outcome,[1],inactive
same,"fluorescence, percent of control (lower = inhibition)",[2],41.8%
same,outcome,[4],inactive
same,"GTP binding signal, raw median fluorescence (lower = inhibition) (MCF (arbitrary fluorescence units))",[6],167
same,outcome,[5],inactive
CCn1cc(C=C2C(=O)c3ccccc3C2=O)c2ccccc21,outcome,[1],inactive
same,"fluorescence, percent of control (lower = inhibition)",[2],40.2%
same,outcome,[4],inactive
same,"GTP binding signal, raw median fluorescence (lower = inhibition) (MCF (arbitrary fluorescence units))",[6],161
same,outcome,[5],inactive
O=C1/C(=C\c2cccnc2)Sc2ccccc21,outcome,[1],inactive
same,"fluorescence, percent of control (lower = inhibition)",[2],29.1%
same,"GTP binding, percent of control",[3],62.4%
same,outcome,[4],inactive
same,outcome,[5],inactive
COc1cccc(NC(=O)COC(=O)/C=C/c2ccc(Cl)cc2Cl)c1,"fluorescence, percent of control (lower = inhibition)",[2],48.4%
same,"GTP binding, percent of control",[3],62%
same,outcome,[4],inactive
same,"GTP binding signal, raw median fluorescence (lower = inhibition) (MCF (arbitrary fluorescence units))",[6],180
same,outcome,[5],inactive
COc1ccccc1NCc1sc(C(=O)O)cc1C,outcome,[1],inactive
same,"fluorescence, percent of control (lower = inhibition)",[2],64.9%
same,"GTP binding, percent of control",[3],86.4%
same,outcome,[4],inactive
same,outcome,[5],inactive
CCOC(=O)c1c(NC(=O)C(=O)N/N=C/c2ccc(O)c(OC)c2)sc2c1CCCCC2,outcome,[1],inactive
same,"GTP binding, percent of control",[3],64.6%
same,outcome,[4],inactive
same,"GTP binding signal, raw median fluorescence (lower = inhibition) (MCF (arbitrary fluorescence units))",[6],184
same,outcome,[5],inactive
O=C(NC1CCCCC1)c1cc([N+](=O)[O-])[nH]n1,outcome,[1],inactive
same,"fluorescence, percent of control (lower = inhibition)",[2],37.3%
same,"GTP binding, percent of control",[3],80.1%
same,outcome,[4],inactive
same,outcome,[5],inactive
O=C(O)/C=C/c1cn(Cc2ccccc2)nc1-c1ccc(Cl)cc1,outcome,[1],inactive
same,"fluorescence, percent of control (lower = inhibition)",[2],34.9%
same,"GTP binding, percent of control",[3],84.9%
same,outcome,[4],inactive
same,outcome,[5],inactive
O=C(Nc1nc(-c2ccc(S(=O)(=O)N3CCCC3)cc2)cs1)c1ccco1,outcome,[1],inactive
same,"fluorescence, percent of control (lower = inhibition)",[2],49.8%
same,"GTP binding, percent of control",[3],118%
same,outcome,[4],inactive
same,outcome,[5],inactive
O=C(O)c1ccc(COc2ccccc2Cl)o1,outcome,[1],inactive
same,"fluorescence, percent of control (lower = inhibition)",[2],73.5%
same,"GTP binding, percent of control",[3],96.7%
same,outcome,[4],inactive
same,outcome,[5],inactive
CCOC(=O)Cn1nnnc1C(C(C)C)N(Cc1cccs1)Cc1cc2cc(C)ccc2[nH]c1=O (stereo not drawn),outcome,[1],inactive
same,"GTP binding, percent of control",[3],181%
same,outcome,[4],inactive
same,"GTP binding signal, raw median fluorescence (lower = inhibition) (MCF (arbitrary fluorescence units))",[6],181
same,outcome,[5],inactive
COc1cc(SC#N)ccc1N=Cc1c(C)[nH]n(-c2ccc(C)c(C)c2)c1=O,outcome,[1],inactive
same,"fluorescence, percent of control (lower = inhibition)",[2],44.7%
same,"GTP binding, percent of control",[3],83%
same,outcome,[4],inactive
same,outcome,[5],inactive
Cc1cccc(-n2nc(CC#N)c(C#N)c2N)c1,outcome,[1],inactive
same,"fluorescence, percent of control (lower = inhibition)",[2],33.5%
same,"GTP binding, percent of control",[3],74.8%
same,outcome,[4],inactive
same,outcome,[5],inactive
COc1ccc(-c2nnc(SCC(=O)c3cccs3)o2)cc1,outcome,[1],inactive
same,"fluorescence, percent of control (lower = inhibition)",[2],94.6%
same,"GTP binding, percent of control",[3],141%
same,outcome,[4],inactive
same,outcome,[5],inactive
CCS(=O)(=O)N1N=C(c2cccc(NS(C)(=O)=O)c2)CC1c1ccc(C)cc1 (stereo not drawn),outcome,[1],inactive
same,outcome,[4],inactive
same,"GTP binding signal, raw median fluorescence (lower = inhibition) (MCF (arbitrary fluorescence units))",[6],230
same,outcome,[5],inactive
same,GFP response vs DMSO,[7],100% (inactive)
same,GFP response vs DMSO,[7]; [12],99.1%
same,GFP response vs DMSO,[7]; [13],101%
same,GFP response relative to DMSO,[8],101% (inactive)
same,GFP response relative to DMSO,[8]; [14],97.5%
same,GFP response relative to DMSO,[8]; [15],100%
same,GFP response vs DMSO,[9],116% (inactive)
same,"GFP response, % of DMSO",[10],104% (inactive)
same,"GFP response, % of DMSO",[11],108% (inactive)
same,"GFP response, % of DMSO",[11]; [12],105%
same,"GFP response, % of DMSO",[11]; [13],108%
COc1ccc(Cl)cc1NCc1sc(C(=O)O)cc1C,outcome,[1],inactive
same,"fluorescence, percent of control (lower = inhibition)",[2],62.5%
same,"GTP binding, percent of control",[3],84.3%
same,outcome,[4],inactive
same,outcome,[5],inactive
Cc1ccc(-n2c(=O)cc(N3CCc4ccccc4C3)[nH]c2=O)cc1,outcome,[1],inactive
same,"fluorescence, percent of control (lower = inhibition)",[2],58.7%
same,outcome,[4],inactive
same,"GTP binding signal, raw median fluorescence (lower = inhibition) (MCF (arbitrary fluorescence units))",[6],251
same,outcome,[5],inactive
S=C(Nc1ccc(Oc2ccccc2)cc1)NC1CCCCC1,outcome,[1],inactive
same,"GTP binding, percent of control",[3],62.2%
same,outcome,[4],inactive
same,"GTP binding signal, raw median fluorescence (lower = inhibition) (MCF (arbitrary fluorescence units))",[6],205
same,outcome,[5],inactive
Cc1cc(C(=O)Oc2ccccc2C(=O)O)c(C)o1,outcome,[1],inactive
same,"fluorescence, percent of control (lower = inhibition)",[2],61.1%
same,outcome,[5],inactive
CCCS(=O)(=O)c1nnnn1-c1cccc(OC)c1,outcome,[1],inactive
same,"GTP binding, percent of control",[3],71.2%
same,outcome,[4],inactive
same,"GTP binding signal, raw median fluorescence (lower = inhibition) (MCF (arbitrary fluorescence units))",[6],230
same,outcome,[5],inactive
same,GFP response vs DMSO,[7],87.7% (inactive)
same,GFP response vs DMSO,[7]; [12],84.6%
same,GFP response vs DMSO,[7]; [13],83.9%
same,GFP response relative to DMSO,[8],176% (active)
same,GFP response relative to DMSO,[8]; [14],154%
same,GFP response relative to DMSO,[8]; [15],178%
same,GFP response vs DMSO,[9],119% (inactive)
same,"GFP response, % of DMSO",[10],106% (inactive)
same,"GFP response, % of DMSO",[11],74.8% (inactive)
same,"GFP response, % of DMSO",[11]; [12],74.6%
same,"GFP response, % of DMSO",[11]; [13],65.8%
O=C(Nc1ccccc1)C1=C(c2ccccc2)S(=O)(=O)CCS1(=O)=O,"fluorescence, percent of control (lower = inhibition)",[2],21.5%
same,"GTP binding, percent of control",[3],72.8%
same,outcome,[4],inactive
same,"GTP binding signal, raw median fluorescence (lower = inhibition) (MCF (arbitrary fluorescence units))",[6],217
same,outcome,[5],inactive
O=C(COc1ncnc2cc([N+](=O)[O-])ccc12)NCCc1ccc(Cl)cc1,outcome,[1],inactive
same,"fluorescence, percent of control (lower = inhibition)",[2],36.6%
same,"GTP binding, percent of control",[3],78.8%
same,outcome,[4],inactive
same,outcome,[5],inactive
O=C(C#CC1CCCCC1)c1ccc([N+](=O)[O-])cc1,"fluorescence, percent of control (lower = inhibition)",[2],33%
same,"GTP binding, percent of control",[3],177%
same,outcome,[4],inactive
same,"GTP binding signal, raw median fluorescence (lower = inhibition) (MCF (arbitrary fluorescence units))",[6],45.6
same,outcome,[5],inactive
NC(N)=NS(=O)(=O)c1ccc(NC(=S)NC(=O)c2ccc3c(c2)OCO3)cc1,outcome,[1],inactive
same,"fluorescence, percent of control (lower = inhibition)",[2],44.3%
same,"GTP binding, percent of control",[3],97.7%
same,outcome,[4],inactive
same,outcome,[5],inactive
Cc1sc2nc3ccc(NCc4ccco4)nn3c(=O)c2c1C,outcome,[1],inactive
same,"GTP binding, percent of control",[3],57.4%
same,outcome,[4],inactive
same,outcome,[5],inactive
COc1cccc(-n2nnnc2S(C)(=O)=O)c1,"fluorescence, percent of control (lower = inhibition)",[2],34%
same,"GTP binding, percent of control",[3],59.3%
same,outcome,[4],inactive
same,"GTP binding signal, raw median fluorescence (lower = inhibition) (MCF (arbitrary fluorescence units))",[6],157
same,outcome,[5],inactive

# Source: PubChem BioAssay
